The results in this text go back to PubChem BioAssay (NCATS).

Results filed as inconclusive are left out. The source made the active and inactive calls. The call rests on the fitted dose curve; in most records, active means well fitted inhibition curve with a large enough effect; inconclusive means small, poorly fitted or top-dose-only effect; inactive means flat fitted curve, though single readings scatter. Where a SMILES comes first, the peptide text is derived from it. Bridges are numbered along the chain shown (N, C = ends). [ ]: non-standard residue; d: D form. hArg = N=C(N)NCCCC[C@H](N)C(=O)O; Mpa = O=C(O)CCS
On the % scale 0 is the no-effect control and ±100 the full control effect.

This assay relates to MKL-1. Description: qHTS assay to identify novel small-molecules to repurpose for Merkel cell carcinoma treatment (AID 1296009). Further: nearly all actives have a fitted effect of over 60% in size. The note with it: MCC and control cell lines, CellTiter-Glo viability, 72 h; series mostly up to 46 µM; activity change, negative = cytotoxicity: at the top concentration. An outline of the steps:
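Cells exposed to NPC (8-point) and MIPE (11-point) compound dilutions for 72 hr at 37 degree celsius; viability read by CellTiter-Glo luminescence, normalized to no-cell and DMSO in-plate controls.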
For `NC(=O)[C@@H]1CSSCCC(=O)N[C@@H](CCCCN=C(N)N)C(=O)NCC(=O)N[C@@H](CC(=O)O)C(=O)N[C@@H](Cc2c[nH]c3ccccc23)C(=O)N2CCC[C@H]2C(=O)N1` ([Mpa][hArg]GDWPC-NH2; disulfide 1-7), the “activity change, negative = cytotoxicity” value was 7.14% (inactive).

In the case of `Cc1ccc(C(C)C)c(O)c1`, the “activity change, negative = cytotoxicity” value was 14.9% (inactive).

With `COc1ccc(-c2cc(=O)c3c(O)cc(O[C@@H]4O[C@H](CO[C@@H]5O[C@@H](C)[C@H](O)[C@@H](O)[C@H]5O)[C@@H](O)[C@H](O)[C@H]4O)cc3o2)cc1O`, the “activity change, negative = cytotoxicity” value is 19.2% (inactive). The value for `CC[N+](C)(CC)CCOC(=O)C1c2ccccc2Oc2ccccc21` was 0.397% (inactive); that for `COc1ccccc1Oc1c(NS(=O)(=O)c2ccc(C(C)(C)C)cc2)nc(-c2ncccn2)nc1OCCO` was -2.6% (inactive); that for `Cc1cc(C)c(NC(=O)CN(CC(=O)O)CC(=O)O)c(C)c1Br` was 4.56% (inactive). On to `Cc1ccc(S(=O)(=O)NC(=O)NC2CCCCCCC2)cc1`, for which the “activity change, negative = cytotoxicity” value is 10.8% (inactive).

Regarding `C/C=C1\[C@H]2C=C(C)C[C@]1(N)c1ccc(=O)[nH]c1C2`, the “activity change, negative = cytotoxicity” value was 0.987% (inactive).

On to `C1CCN2C[C@@H]3C[C@@H](CN4CCCC[C@@H]34)[C@H]2C1`, for which the “activity change, negative = cytotoxicity” value was 1.54% (inactive). The value for `CCCNC(C)(C)COC(=O)c1ccccc1` was -8.3% (inactive); that for `C[C@@H]1CCC[C@H](C)N1` was 9.3% (inactive). As for `Cn1cc(C(=O)[C@@H]2CCc3nc[nH]c3C2)c2ccccc21`, the “activity change, negative = cytotoxicity” value is -4.48% (inactive). Then `CCOC(=O)[C@H](CCc1ccccc1)N[C@@H](C)C(=O)N1CCC[C@H]1C(=O)O`, with 8.27% (inactive); and `c1ccc2[nH]ccc2c1`, with 0.126% (inactive).

As for `NS(=O)(=O)c1ccc(C(=O)O)cc1`, the “activity change, negative = cytotoxicity” value is 6.24% (inactive). The value for `O=C(Cn1ccnc1[N+](=O)[O-])NCc1ccccc1` was -0.786% (inactive); that for `O=c1[nH]cnc2nc[nH]c12` was 25% (inactive).

Turning to `O[C@@H]1CO[C@H]2[C@@H]1OC[C@@H]2O`, the “activity change, negative = cytotoxicity” value is -1.88% (inactive). Then `Cc1cc(OI)c(C(C)C)cc1-c1cc(C(C)C)c(OI)cc1C`, with 0.367% (inactive). In the case of `CC(=O)N[C@H]1[C@H]([C@H](O)[C@H](O)CO)OC(C(=O)O)=C[C@@H]1N=C(N)N`, the “activity change, negative = cytotoxicity” value is -0.489% (inactive).

For the molecule `CC1(C)S[C@@H]2[C@H](NC(=O)C(C(=O)O)c3ccccc3)C(=O)N2[C@H]1C(=O)O` (stereo partly drawn), the “activity change, negative = cytotoxicity” value is 0.505% (inactive). Then `CC(=O)NS(=O)(=O)c1ccc(N)cc1`, with 3.86% (inactive); and `C=CCNC(N)=S`, with 4.35% (inactive). With `CC(=O)[C@@]1(O)CC[C@H]2[C@@H]3C[C@H](C)C4=CC(=O)C=C[C@]4(C)[C@@]3(F)[C@@H](O)C[C@@]21C`, the “activity change, negative = cytotoxicity” value was 5.4% (inactive). Then `OCCN1C[C@H](O)[C@@H](O)[C@H](O)[C@H]1CO`, with 13.3% (inactive). For `NC(N)=NCCN1CCCCCCC1`, the activity change, negative = cytotoxicity was 13.2% [at 0.597 µM] (inactive). The value for `O=C1c2cccc(O)c2C(=O)c2c(O)cccc21` was -0.882% (inactive); that for `NNC(=O)CP(=O)(c1ccccc1)c1ccccc1` was 9.9% (inactive).

`C[C@@H](c1ncncc1F)C(O)(Cn1cncn1)c1ccc(F)cc1F` (stereo partly drawn): the “activity change, negative = cytotoxicity” value was 14.1% (inactive). The value for `Nc1ccncc1N` was -0.428% (inactive); that for `Cc1ccc(S(=O)(=O)NC(=O)NC2CCCCC2)cc1` was 9.31% (inactive); that for `Cc1cc(-n2nc3ccc(Cl)cc3n2)c(O)c(C(C)(C)C)c1` was 7.25% (inactive). Turning to `CN/C(=C\[N+](=O)[O-])NCCSCc1csc(CN(C)C)n1`, the “activity change, negative = cytotoxicity” value is 15.5% (inactive).

On to `CCN1CC(CCN2CCOCC2)C(c2ccccc2)(c2ccccc2)C1=O` (stereo not drawn), for which the “activity change, negative = cytotoxicity” value is 0.615% (inactive).

In the case of `O=C(/C=C/c1ccc(O)c(O)c1)O[C@@H]1C[C@@](OC(=O)/C=C/c2ccc(O)c(O)c2)(C(=O)O)C[C@@H](O)[C@@H]1O`, the “activity change, negative = cytotoxicity” value is 1.08% (inactive). As for `CCOC(=O)c1cccnc1`, the “activity change, negative = cytotoxicity” value was 5.76% (inactive). On to `CC[C@H](C)[C@H](N)C(=O)O`, for which the “activity change, negative = cytotoxicity” value was 4.55% (inactive).

With `O=C1c2ccccc2C(=O)C1c1ccc(Br)cc1`, the “activity change, negative = cytotoxicity” value is 0.15% (inactive).
